SRC3 TRFRET art – TR-FRET detection interference compounds, artefact control for PPARgamma SRC-3 recruitment agonists, biochemical, TR-FRET ratio; TR-FRET artefact counter-screen, PPARgamma/SRC-3 format; hits give high values; 99,000 tested, 0.39% active; TR-FRET ratio at 8 µM; AID 1048, 2008
PPARg SRC2 recr – agonists of PPARg-SRC-2 recruitment, primary screen, biochemical, HTS; 200,000 tested, 0.34% active; activation, % at 8 µM; AID 1032, 2008; Peroxisome proliferator-activated receptor gamma (Homo sapiens), P37231; PPARgamma LBD-SRC-2 recruitment; in the data active = activation above about 22%
Target sequence (P37231 whole entry, looked up, the tested form may be a part): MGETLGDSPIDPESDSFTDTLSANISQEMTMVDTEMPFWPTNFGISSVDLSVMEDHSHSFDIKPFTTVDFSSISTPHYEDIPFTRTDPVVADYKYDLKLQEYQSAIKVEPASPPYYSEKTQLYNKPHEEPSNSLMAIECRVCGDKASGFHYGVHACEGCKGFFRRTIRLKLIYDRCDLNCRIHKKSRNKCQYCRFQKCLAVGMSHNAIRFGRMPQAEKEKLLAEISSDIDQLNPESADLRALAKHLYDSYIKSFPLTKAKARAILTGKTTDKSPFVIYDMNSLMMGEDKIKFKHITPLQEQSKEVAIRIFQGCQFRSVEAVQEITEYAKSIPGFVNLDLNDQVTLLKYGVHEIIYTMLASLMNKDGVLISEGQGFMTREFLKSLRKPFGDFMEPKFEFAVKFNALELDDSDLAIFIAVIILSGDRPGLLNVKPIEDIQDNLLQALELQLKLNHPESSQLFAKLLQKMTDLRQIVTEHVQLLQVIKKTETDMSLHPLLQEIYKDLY
PPARg SRC1 recr – PPARgamma agonists recruiting SRC-1 coactivator, primary screen, biochemical; AID 631, 2007; 200,000 tested, 0.41% active; PPARgamma-SRC-1 coactivator recruitment biochemical assay; activation, % at 8 µM; in the data active = activation above about 19%
SRC1 TRFRET art – TR-FRET detection interference compounds, primary screen, artefact control for PPARgamma SRC-1 recruitment agonists, biochemical, TR-FRET emission ratio | TR-FRET detection artefact counter-screen; hits give high values | TR-FRET ratio at 8 µM | 99,000 tested, 0.34% active | AID 1051, 2008; in the data active = TR-FRET ratio above about 2300
PPARg SRC-3 ag – PPARgamma agonists recruiting SRC-3 coactivator, primary screen, biochemical; Peroxisome proliferator-activated receptor gamma (Homo sapiens), P37231; biochemical PPARgamma/SRC-3 coactivator recruitment assay; activation, % at 8 µM; 200,000 tested, 0.26% active; AID 731, 2007; in the data active = activation above about 23%
TR-FRET SRC-2 ct – TR-FRET signal artefacts, primary screen, artefact control for PPARgamma SRC-2 agonist project, biochemical; TR-FRET artefact counter-screen; hits give high values; 200,000 tested, 0.4% active; TR-FRET ratio at 8 µM
Of the large screens only hits and unclear results are named; the others gave an inactive call. Sampled rows, rich in hits. Any-hit rate of the full collection: about 0.84%. Rule as the data show it, unless noted: active = TR-FRET ratio above about 2000; inactive = the rest.

CCn1c(SCC(=O)NCc2ccccc2)nnc1-c1cccnc1	none
Cc1ccc(C(=O)NC2CCS(=O)(=O)C2)cc1S(=O)(=O)N1CCCCCC1 (stereo unspecified)	none
CN(C)S(=O)(=O)c1ccc(NC(=O)c2cc(-c3cccs3)nc3ccccc23)cc1	SRC3 TRFRET art 3343, SRC1 TRFRET art 3250, TR-FRET SRC-2 ct 2669
O=C(/C=C/c1ccccc1)C1=C(O)C(=O)N(CCO)C1c1ccccc1[N+](=O)[O-] (stereo unspecified)	none
COC1(NS(=O)(=O)c2ccc(Br)cc2)C(C)=CC(=O)C=C1C	none
CCOC(=O)c1sc(=NC(=O)c2ccc(OC(C)C)cc2)n(C)c1C	PPARg SRC1 recr 43
O=C(NCc1nnc(SCC(=O)N2CCOCC2)o1)c1c(F)cccc1Cl	none
O=C(CSc1ccc(-c2ccco2)nn1)NCc1ccccc1Cl	SRC1 TRFRET art 2338
CC(C)N(C(=O)CSc1nnc(Cc2csc(Nc3ccccc3)n2)o1)C(C)C	none
CCCCOC(=O)CCNc1n[nH]c(=O)[nH]c1=O	none
Cc1onc(-c2ccccc2)c1C(=O)Nc1nc(-c2ccccc2)cs1	TR-FRET SRC-2 ct 2194 (no result: SRC3 TRFRET art, SRC1 TRFRET art)
CC(C)(C)C1CCc2c(sc(NC(=O)CSc3nnc(-c4ccccc4)o3)c2C#N)C1 (stereo unspecified)	TR-FRET SRC-2 ct 1982
COc1ccc(/C=C(\C#N)C(=O)NC2CCS(=O)(=O)C2)cc1OC (stereo unspecified)	none
Cc1ccc(NS(=O)(=O)c2ccc(OCC(=O)NCc3cccnc3)cc2)cc1	PPARg SRC2 recr 27
O=C1OCCC1Sc1nnc(-c2ccc(Br)cc2)o1 (stereo unspecified)	PPARg SRC2 recr 24 (no result: SRC3 TRFRET art, SRC1 TRFRET art)
Cn1ccnc1SCC(=O)Nc1cccc(S(=O)(=O)N2CCCCCC2)c1	none
Cc1ccc2sc3ccc(NC(=O)c4ccccc4Cl)cc3c(=O)c2c1	TR-FRET SRC-2 ct 2846 (no result: SRC3 TRFRET art, SRC1 TRFRET art)
CC(=O)C1=C(C)NC(SCC(=O)c2ccc(-c3ccccc3)cc2)=C(C#N)C1c1cccnc1 (stereo unspecified)	TR-FRET SRC-2 ct 2094 (no result: SRC3 TRFRET art, SRC1 TRFRET art)
O=C(COC(=O)c1sc2ccccc2c1Cl)NC1CCCCC1	PPARg SRC2 recr 114.7, TR-FRET SRC-2 ct 4050
FC(F)(F)c1cccc(NC(=S)NCc2ccc(Cl)cc2)c1	SRC3 TRFRET art 2072
Cc1cc(C)cc(-n2c3nc4ccccc4nc3c3c(=O)n(Cc4ccco4)cnc32)c1	none (no result: SRC3 TRFRET art, SRC1 TRFRET art)
CN(C)S(=O)(=O)c1ccc(Cl)c(NC(=O)CSc2nnnn2-c2ccc(O)cc2)c1	TR-FRET SRC-2 ct 2002
O=C(Nc1nc(-c2nc3ccccc3s2)cs1)C1COc2ccccc2O1 (stereo unspecified)	SRC1 TRFRET art 2597, TR-FRET SRC-2 ct 1973
O=C(CSCc1ccc(Br)cc1)NCc1ccccn1	none
O=C(Nc1ccc(N2CCCCC2)cc1)c1cncc(Br)c1	PPARg SRC1 recr 20 (no result: SRC3 TRFRET art, SRC1 TRFRET art)
Cc1ccc(-c2csc3ncnc(SCC(=O)NCc4ccc5c(c4)OCO5)c23)cc1	TR-FRET SRC-2 ct 2614 (no result: SRC3 TRFRET art, SRC1 TRFRET art)
COc1ccc(CCN2C(=O)c3cccc4c(C(=O)N5CCCCC5)ccc(c34)C2=O)cc1OC	none
CCOc1ccc(/C=N/n2cc(-c3ccccc3)[nH]c2=S)cc1	PPARg SRC1 recr 24
Cc1cc(C)c(S(=O)(=O)NCCOc2ccccc2)c(C)c1-n1cnnn1	none
CSCCNC(=O)c1cccc(Cl)c1	none
Cc1cc(C(=O)N/N=C/c2cn[nH]c2-c2ccccc2)cs1	PPARg SRC2 recr 24.8
CSCCNC(C)=O	PPARg SRC2 recr 24, TR-FRET SRC-2 ct 2040 (no result: SRC3 TRFRET art, SRC1 TRFRET art)
CC(C)n1c(SCC(=O)NCc2ccco2)nc2c1c(=O)n(C)c(=O)n2C	PPARg SRC1 recr 20 (no result: SRC3 TRFRET art, SRC1 TRFRET art)
CCn1c(SCC(=O)O)nnc1C1CCCCC1	PPARg SRC-3 ag 29 (no result: SRC3 TRFRET art, SRC1 TRFRET art)
CC(=O)Nc1ccc(S(=O)(=O)Nc2nc3ccccc3nc2Sc2nncn2C)cc1	TR-FRET SRC-2 ct 2233 (no result: SRC3 TRFRET art, SRC1 TRFRET art)
CC(C)(C)NC(=O)CSc1nnc(-c2ccco2)n1Cc1ccco1	TR-FRET SRC-2 ct 2029
Cc1c(CC=C(Cl)Cl)c(=O)[nH]c2c(C)cccc12	none
O=C(CSc1nc2c(c(=O)[nH]1)CCC2)Nc1cccc(Cl)c1	none (no result: SRC3 TRFRET art, SRC1 TRFRET art)
O=C(Cc1cccs1)NNC(=O)C12CC3CC(CC(C3)C1)C2	none
CCC(C)NS(=O)(=O)c1ccc(OCC(=O)NCc2cccnc2)cc1 (stereo unspecified)	none (no result: SRC3 TRFRET art, SRC1 TRFRET art)
O=C(COC(=O)c1cc(-c2cccc3ccccc23)nc2ccccc12)NC1CCS(=O)(=O)C1 (stereo unspecified)	none
CCCCn1c(NC(=O)c2ccccc2Cl)c(C#N)c2nc3ccccc3nc21	none (no result: SRC3 TRFRET art, SRC1 TRFRET art)
CCCCCCCCCCCCOC1OC(CO)C(O)C(O)C1NC(C)=O (stereo unspecified)	none
O=C(COc1cccc2cccnc12)N/N=C1\SCC(=O)N1CCc1ccccc1	none
COc1ccc(-n2c(O)c(/C=N/NS(=O)(=O)c3cccc([N+](=O)[O-])c3)c3ccccc3c2=O)cc1OC	PPARg SRC1 recr 21.5
Cc1ccc(-c2nc3ccccc3c(=O)n2CCCN2CCOCC2)cc1	none (no result: SRC3 TRFRET art, SRC1 TRFRET art)
CC(NCC(=O)Nc1cc(S(=O)(=O)N2CCCCCC2)ccc1Cl)c1ccccc1 (stereo unspecified)	none
CN1/C(=C\C(=O)COC(=O)CNC(=O)c2ccc3ccccc3c2)C(C)(C)c2ccccc21	SRC3 TRFRET art 3346, SRC1 TRFRET art 3406, TR-FRET SRC-2 ct 2236
CCc1cc2cc3c(cc2nc1SCC(=O)Nc1cc(C)on1)OCO3	PPARg SRC1 recr 36 (no result: SRC3 TRFRET art, SRC1 TRFRET art)
CC(C)CCNC(=O)NC(=O)COC(=O)/C=C/c1cnc2ccccc2n1	PPARg SRC2 recr 64, TR-FRET SRC-2 ct 2705 (no result: SRC3 TRFRET art, SRC1 TRFRET art)
C=CCOc1ccc(/C=N/NC(=O)C(=O)Nc2ccccn2)cc1OC	none
COc1ccc(CC(=O)NCc2nnc(SCC(=O)Nc3ccccc3)n2C)cc1	none
COc1ccc(CSc2nnc(Cc3sc(-c4ccccc4)nc3-c3ccccc3)o2)cc1	TR-FRET SRC-2 ct 3227 (no result: SRC3 TRFRET art, SRC1 TRFRET art)
O=C(O)CCCSc1nccn1-c1ccccc1	none
O=C(Nc1ccc(N2CCOCC2)cc1)Nc1ccc2nsnc2c1	SRC1 TRFRET art 2437
Cc1cc(C)n2nc(C(F)(F)F)c(-c3ccccc3)c2n1	none
CC1(C)OC(=O)C(=Cc2ccc(-c3ccc(S(N)(=O)=O)cc3)o2)C(=O)O1	none
CCOCCCNCc1ccc(OC)c(OC)c1	PPARg SRC2 recr 34, TR-FRET SRC-2 ct 2500 (no result: SRC3 TRFRET art, SRC1 TRFRET art)
COc1ccccc1-c1cc(N)n[nH]1	none (no result: SRC3 TRFRET art, SRC1 TRFRET art)
O=C(c1cnc(-c2ccc(Cl)cc2)s1)c1ccc(Cl)cc1Cl	PPARg SRC-3 ag 36 (no result: SRC3 TRFRET art, SRC1 TRFRET art)
O=c1c2c(-c3cccs3)csc2ncn1-c1ccc(Br)cc1	none (no result: SRC3 TRFRET art, SRC1 TRFRET art)
O=C(COC(=O)c1cccc(S(=O)(=O)N2CCc3ccccc32)c1)Nc1ncc(Cl)cc1Cl	none
